Paper PMC12136788
Where a chain is given by its changes, count along the chain named. The full ranking holds about 5,800 sequences; the median of “enrichment r” is about 0.68, and the highest 2% start at about 11. Shown is part of a subset that was picked to be rich in the highest values.

B1: chr20:3933335:3933436:-|3pUTR|ENSG00000101236|msi1|total|mutant (ssRNA)
RNA: GGGAGUUCUACAGUCCGACGAUCUUACAACACCUGCUAUCAAAUCAUCUAAGCUGAAAACAUGAGAUGCGCUUGGAAAGGCCCCGUCAGAAGCCAUUUCCUCUUAUCAUUUCCCUCUCCUAUGCACCAGUAAGGCCCGUCCAGCAACAGAGGAUUGAGCAUCA
B2: chr7:103374401:103374592:-|CDS|ENSG00000170615|control|control|control (ssRNA)
RNA: GGGAGUUCUACAGUCCGACGAUCCCUGCCCUAUGGGAGCUGCUGUUCCACAGCAUUCAUGAUGCAGUUUUAGGCAGCCAACUUAGAGAGGCACUUGCUGAACAGGAAGCCUCGGCUCCCCCUUCCCAGGAGGACUUGGAGCCCCAACAGAGGAUUGAGCAUCA
B3: chr1:228494639:228494729:+|3pUTR|ENSG00000168159|msi1_unk|FALSE|overlapping (ssRNA)
RNA: GGGAGUUCUACAGUCCGACGAUCGCCAUCGUGUCUCAUCUUGCUGUUAUCUCUAGCUCUUUCCCUCCUCCCAUUUCCUUUAGUAGUUGAAUUUUGCAAAGCUUGUAGCAGUAGCUCAGUUGCCUGCAGCAUCCUUGUGUGUAGCAACAGAGGAUUGAGCAUCA
B4: chr1:88684422:88684524:+|5pUTR|ENSG00000065243|unk|FALSE|unique (ssRNA)
RNA: GGGAGUUCUACAGUCCGACGAUCUCGAUGAACCGGACGGAAUAAGCCGCGCCUCCAGCAGGGGCUGCGCCUCCAUGAAUCCCUAGUUGUUUUUUUUUUUUUCUUUCUCUCCCCUCUCCUCACCCCCACCCCGAGCCCCGUCCCCAACAGAGGAUUGAGCAUCA
B5: chr11:64204363:64204470:+|3pUTR|ENSG00000168439|unk|FALSE|unique (ssRNA)
RNA: GGGAGUUCUACAGUCCGACGAUCGCCCUCGAGUUCCAUGUCUCUUUCCCCUGCCCCUAGUUGCUGUCUCGGCUGCUCUCCCAUAGUUGGUUUUUUUUUUAUUUGGGGCAGUGGGCAUGUUAUGGGGAGGGGAGGGGGUUCUUCCAACAGAGGAUUGAGCAUCA
B6: chr1:88684422:88684524:+|5pUTR|ENSG00000065243|unk|total|mutant (ssRNA)
RNA: B4 RNA with U83C, A84C
B7: chr14:75134463:75134564:-|3pUTR|ENSG00000170348|msi1|FALSE|unique (ssRNA)
RNA: GGGAGUUCUACAGUCCGACGAUCCUGUUUGGACUAUGUUUUCUUUUCUUCUCCCACUUGCUCAGCAGCUUGGGCUUCCAUUCUAGUUCUUUUACCAAGAUUUUUGUGUGACCAUGUUGACUUCAUUUGGAUUGCCCUCUUUCACAACAGAGGAUUGAGCAUCA
B8: chr11:134247321:134247422:+|3pUTR|ENSG00000151502|unk|FALSE|unique (ssRNA)
RNA: GGGAGUUCUACAGUCCGACGAUCCCUUUUCAGAGCAUGAGGUCAGGCUCUGUAUCCCUCCUUUUCCUAGCUGAUAUUCUAACUAGAAGCAUUUGUCAAUUCCUUUGCCUCCCAACUGACAACACACGUUCAUUUUCCAACCUUCAACAGAGGAUUGAGCAUCA
B9: chr17:58090057:58090109:+|3pUTR|ENSG00000264364|msi1_unk|FALSE|overlapping (ssRNA)
RNA: GGGAGUUCUACAGUCCGACGAUCGGGUAGGAUUAGCUUGAAUCUUUUUUUUCUUUACAUUUUUCUCCUGUCUGCUCCCUGCUUAGCCCUCAGUUUCCUCAUUCCUCUGGAGUUCUCUUAGAGCAGCCCCUGUUGUUAGUUGGCCAACAGAGGAUUGAGCAUCA
B10: chr1:180885099:180885158:+|3pUTR|ENSG00000143324|msi1_unk|FALSE|overlapping (ssRNA)
RNA: GGGAGUUCUACAGUCCGACGAUCAGCUGAAGCUAUGCCUUAUUAUGCAUCCACAUGUAUGGUCCCUGUAGCGUGACCUUUACUAGCUCUGAAUCAGAAGACAGAGCUAUUUCAGAGGCUCUGUGUGCCCUCACUAGAUAGUUUCAACAGAGGAUUGAGCAUCA
B11: chr8:100258838:100258944:-|CDS|ENSG00000034677|unk|FALSE|unique (ssRNA)
RNA: GGGAGUUCUACAGUCCGACGAUCAGUGAAUUUGAGGCUCCAUCCCUCAGUGACAGUAUGCCUUCUGUAGCAGAUUCUCACUCUAGUCAUUUUUCUGAAUUUAGUUGUUCUGACCUAGAAAGCAUGAAAACUUCUUGUAGUCAUCAACAGAGGAUUGAGCAUCA
B12: chr22:21921976:21922077:-|3pUTR|ENSG00000100034|msi1|FALSE|unique (ssRNA)
RNA: GGGAGUUCUACAGUCCGACGAUCGACUGCAGUGGGCUCGGAUAGGCCCAUUGAGGUUUUUAGAAAAGCAGGAUUUGUUUUGUUAGGGAGGCAUGAUUUUGGUGAGAUCUUUCUGGAAGAGUUUUCCGCCUCUUUGUGAUGCUGCAACAGAGGAUUGAGCAUCA
B13: chr16:87831719:87831834:-|3pUTR|ENSG00000103257|msi1_unk|total|mutant (ssRNA)
RNA: GGGAGUUCUACAGUCCGACGAUCCCUGCGUUUGGAGGCCCCUGGGCUCUCACCCAGUCCCCACCCGCCUGCAGAGAGGGAACCCGGGCACCCCUUGUUUCUGUUGUUCCCGUGAAUUUUUUUCGCUAUGGGAGGCAGCCGAGGCAACAGAGGAUUGAGCAUCA
B14: chr5:97028609:97028710:+|3pUTR|ENSG00000113441|msi1|FALSE|bound_elsewhere (ssRNA)
RNA: GGGAGUUCUACAGUCCGACGAUCUUGCAAAAGCCAAGGUAAAGCCAGGAUCGCUGCCAAGUUGUUUGCACUCUUUGGAGUUCUAGUUAGCUCAGGGCCUGACUGUAUUUUUCAUCCAUCUUUUCUGAAGUGUCUUUGGGCAGUCAACAGAGGAUUGAGCAUCA
B15: chr4:150908776:150908877:-|CDS|ENSG00000198589|msi1|FALSE|bound_elsewhere (ssRNA)
RNA: GGGAGUUCUACAGUCCGACGAUCGUUGAUUUGUACUUAGAUUCUCUUUGUGGCAUACUAUUUAACUGUUUUUAAUUAAUUCUUAGGGUACAUUUAAAUUCAAAGCAGAAAGCGACCUUUUCCUUGCUGAGCAUCACAAACUUUCAACAGAGGAUUGAGCAUCA
B16: chr2:150470103:150470218:-|CDS|ENSG00000115963|unk|total|mutant (ssRNA)
RNA: GGGAGUUCUACAGUCCGACGAUCAUGGCCAAACAGAUUGGAGCAGCUACUUAUAUCGAAUGCUCAGCUUUACAGUCGGAAAACCGCGUCAGAGACAUUUUUCACGUUGCCACCUUGGCAUGUGUAAAUAAGACAAAUAAAAACCAACAGAGGAUUGAGCAUCA
B17: chr3:120396629:120396730:-|3pUTR|ENSG00000163430|msi1|FALSE|unique (ssRNA)
RNA: GGGAGUUCUACAGUCCGACGAUCGCCUUCAUUUCUAGGAGUGCUUUAAGAGAAACUGUAAAUGGUGCUCUGGGGCUGGAGGCUAGUAAGGAAACUGCAUCACGAUUGAAAGAGGAACAGACCCAAAUCUGAACCUCUUUUGAGCAACAGAGGAUUGAGCAUCA
B18: chr14:100883672:100883793:-|CDS|ENSG00000254656|unk|FALSE|unique (ssRNA)
RNA: GGGAGUUCUACAGUCCGACGAUCUCUAUUCCGGGUCCCUCAGCCGGAUUCCCUAGACAGUCUGAUUGUGCUCAUCCUGCAAAUAGAAGAGAAGCUGGCAGAGAGAAGAGCUAUGCUCAGGCUGCCCCCCGAGGCCCGCCCCCGCAACAGAGGAUUGAGCAUCA
B19: chr8:23842440:23842541:-|3pUTR|ENSG00000159167|msi1|total|mutant (ssRNA)
RNA: GGGAGUUCUACAGUCCGACGAUCCCAAUGCGACAAGCCGUUCAUGAGUAUUCCCCGCAAAUUUCUCUCUUUCUUCAGUUCAGCCGAUUUCCUUUUUUCUUUUCUUUUUUUUUUUUUUUUUUUUUGGCUGUGACCUCUUCAAACCAACAGAGGAUUGAGCAUCA
B20: chr8:23842440:23842541:-|3pUTR|ENSG00000159167|msi1|FALSE|unique (ssRNA)
RNA: B19 RNA with C37U, C38A, C54U, C55A, C83U, C84A
B21: ENSG00000103657:stop:overlap|stop_codon|ENSG00000103657|stop_codon|NA|stop_codon (ssRNA)
RNA: GGGAGUUCUACAGUCCGACGAUCAGUUUUCUGUUGCUUUGACCAAAGAUGGUCAUGUGUAUACCUUUGGUCAAGGUGGUGAGUAGUCACUAUGACCUCCUUUCAGUAUAGAUAAUUUUCCACUUCUCUUUCAUGUGCUUUAUUCAACAGAGGAUUGAGCAUCA
B22: chr19:582815:582998:+|CDS_3pUTR|ENSG00000172270|msi1_unk|total|mutant (ssRNA)
RNA: GGGAGUUCUACAGUCCGACGAUCUCAUACACUUCCUUCUUUUUUAAAAAAGUUGGGUUUUCUCCAUUCAGGAUUCUGUUCCUCCGGUUUUUUUCCUUCUGAAGUGUUUCACGAGAGCCCGGGAGCUGCUGCCCUGCGGCCCCGCAACAGAGGAUUGAGCAUCA

Biological target: T1, UNK ZnF1-6 (called full-length) (human, UniProt Q9C0B0 30-357)
T1 sequence: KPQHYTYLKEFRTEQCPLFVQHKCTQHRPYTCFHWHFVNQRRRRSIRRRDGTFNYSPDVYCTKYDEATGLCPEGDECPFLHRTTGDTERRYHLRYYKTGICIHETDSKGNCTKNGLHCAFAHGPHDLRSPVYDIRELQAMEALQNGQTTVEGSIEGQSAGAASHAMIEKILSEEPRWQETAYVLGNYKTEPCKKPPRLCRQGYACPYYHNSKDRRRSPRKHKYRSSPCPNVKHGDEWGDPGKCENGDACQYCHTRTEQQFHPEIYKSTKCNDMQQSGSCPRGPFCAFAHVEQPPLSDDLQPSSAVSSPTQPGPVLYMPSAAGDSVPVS
Assay: nsRBNS (natural sequence RNA bind-n-seq); RBNS binding buffer (assumed for nsRBNS): 25 mM Tris pH 7.5, 150 mM KCl, 3 mM MgCl2, 0.01% Triton X-100, 500 ug/ml BSA, 20 U/ml SUPERase-In, 4 C; UNK is unkempt and MSI1 is Musashi-1; names of the RNAs are library labels; protein concentration not given here; high values mean tight binding

Binder | binding signal
B1 | 0.525 enrichment R
B2 | 0.733 enrichment R
B3 | 14.7 enrichment R
B4 | 39 enrichment R
B5 | 20.5 enrichment R
B6 | 3.43 enrichment R
B7 | 0.995 enrichment R
B8 | 2.72 enrichment R
B9 | 4.34 enrichment R
B10 | 2.64 enrichment R
B11 | 13.2 enrichment R
B12 | 0.813 enrichment R
B13 | 0.698 enrichment R
B14 | 0.475 enrichment R
B15 | 3.69 enrichment R
B16 | 0.384 enrichment R
B17 | 0.489 enrichment R
B18 | 0.977 enrichment R
B19 | 3.66 enrichment R
B20 | 28.9 enrichment R
B21 | 0.846 enrichment R
B22 | 0.504 enrichment R
